Reference: PubChem BioAssay (NCATS)
Values without a mark were called inactive. Records with an inconclusive call do not appear. Entries that show only a call come without a potency. Calls of active or inactive are those of the source. Unless noted, calls come from the whole dose curve; as a rule, active = well fitted cell-killing curve with a large enough effect; inconclusive = small, poorly fitted or top-dose-only effect; inactive = flat fitted curve, though single readings scatter.

How the values were obtained:
[1] = Cell Viability - LYMP2-025 (AID 976); note: series mostly up to about 92 µM
Summary of the method: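 In qHTS format, LYMP2-025 lymphoblastoid cells in complete culture medium received compound for 24 hr; ATP-based CellTiter-Glo signal gave viability, with AC50 derived by Hill equation.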

[2] = Cell Viability - LYMP2-002 (AID 977); note: series mostly up to about 92 µM
Summary of the method: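 Luminescent ATP readout (CellTiter-Glo, 30 min room temperature) after 24 h compound exposure at 37 C of a human lymphoblastoid line, 2500 cells/well. AC50 values derived by standard Hill fitting of qHTS concentration-response data.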

[3] = Cell Viability - LYMP2-006 (AID 978); note: series mostly up to about 92 µM; nearly all actives have a fitted effect of over 60% in size
Summary of the method: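 Potency values are Hill-fit AC50s for decreases in intracellular ATP (CellTiter-Glo luminescence). LYMP2-006 lymphoblastoid cells, 2500 per well, were exposed to compound in complete culture medium for 24 hr at 37 C.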

[4] = Cell Viability - LYMP2-007 (AID 979);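 note: cells exposed to compound for 24 h before reading; nearly all actives have a fitted effect of over 60% in size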
Summary of the method: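 Acute toxicity is scored as a concentration-dependent fall in intracellular ATP in human lymphoblastoid cells treated 24 hr at 37 C, measured by luciferase luminescence; Hill-equation modelling yields AC50.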

[5] = Cell Viability - LYMP2-008 (AID 980); note: nearly all actives have a fitted effect of over 60% in size
Summary of the method: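 Acute cytotoxicity is scored as concentration-dependent loss of cellular ATP in a human lymphoblastoid line after 24 hr treatment at 37 C. ATP is quantified by luciferase luminescence.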

[6] = Cell Viability - LYMP2-010 (AID 981); note: nearly all actives have a fitted effect of over 55% in size; note: potency is the fitted concentration of half-maximal effect
Summary of the method: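 Acute toxicity is scored as a concentration-dependent loss of cellular ATP in human lymphoblastoid cells after 24 hr compound exposure in complete medium. Tetraoctylammonium bromide is the positive control.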

[7] = Cell Viability - LYMP2-012 (AID 982);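 note: cellular ATP by luciferase luminescence where a drop means cytotoxicity; cells exposed to compound for one day before reading; nearly all actives have a fitted effect of over 55% in size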
[8] = Cell Viability - LYMP2-014 (AID 983); note: series mostly up to about 92 µM; nearly all actives have a fitted effect of over 50% in size
Summary of the method: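 Decrease in intracellular ATP after 24 hr treatment at 37 C, measured by luciferase luminescence, indicated cytotoxicity. Concentration-response data were fitted with the standard Hill equation to give AC50.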

[9] = Cell Viability - LYMP2-016 (AID 984); note: nearly all actives have a fitted effect of over 55% in size
Summary of the method: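 Cytotoxicity was scored by luminescent ATP content (CellTiter-Glo) after 24 h compound exposure at 37 C of a human lymphoblastoid line at 2500 cells/well. Concentration-response data were fitted to the Hill equation for AC50.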

[10] = Cell Viability - LYMP2-018 (AID 985);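 note: compound exposure lasted 24 hr at 37 °C; nearly all actives have a fitted effect of over 50% in size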
Summary of the method: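 Acute cytotoxicity is scored as a concentration-dependent drop in intracellular ATP after 24 hr exposure of the lymphoblastoid line in complete culture medium, measured by luciferase luminescence. Potency is expressed as AC50 from Hill modelling.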

[11] = Cell Viability - LYMP2-020 (AID 986); note: series mostly up to about 92 µM; nearly all actives have a fitted effect of over 55% in size
Summary of the method: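 Acute cytotoxicity in a human lymphoblastoid line is scored as a concentration-dependent fall in cellular ATP after 24 hr at 37 C in complete medium. The positive control is tetraoctylammonium bromide, and potency is given as Hill-fit AC50.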

[12] = Cell Viability - LYMP2-022 (AID 987); note: nearly all actives have a fitted effect of over 55% in size
Summary of the method: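 Acute toxicity in a human lymphoblastoid line is scored as decreased intracellular ATP after 24 hr compound treatment at 37 C. ATP is measured by CellTiter-Glo luminescence; curves are fitted with the Hill equation to give AC50.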

[13] = Cell Viability - LYMP2-024 (AID 988); note: nearly all actives have a fitted effect of over 60% in size; note: potency is the fitted concentration of half-maximal effect
Summary of the method: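 Acute toxicity is measured as concentration-dependent loss of intracellular ATP in a human lymphoblastoid line treated 24 hours at 37 C. Luciferase luminescence quantifies ATP; AC50 values come from standard Hill-equation modelling.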

[14] = Cell Viability - LYMP2-026 (AID 989); note: nearly all actives have a fitted effect of over 50% in size
Summary of the method: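 Concentration-dependent loss of intracellular ATP in human lymphoblastoid cells after 24 hr at 37 C, quantified by luciferase luminescence. AC50 derived from standard Hill equation.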

[15] = Cell Viability - LYMP1-002 - Assay at 24 hr (AID 993)
Summary of the method: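 qHTS, LYMP1-002 lymphoblastoid, 24 h cpd, 37 C, CellTiter-Glo ATP luminescence; AC50 via Hill eq.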

[16] = Cell Viability - LYMP1-002 - Assay at 40 hr (AID 994); note: nearly all actives have a fitted effect of over 60% in size
Summary of the method: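 Viability in the human lymphoblastoid line was measured as intracellular ATP via CellTiter-Glo after 40 hr compound exposure. Tetraoctylammonium bromide served as positive control.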

[17] = qHTS Assay for Identification of Small Molecule Inducers of Hypoxia Response (AID 2120; active = well fitted curve in the direction sought with a large enough effect in the signal ratio, with a control signal flat, not every such curve was filed as active; the % refers to the signal ratio)
Summary of the method: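 Induction of beta-lactamase reporter activity was measured in CellSensor HRE-bla ME-180 cells after 17 h compound treatment at 37 degrees C, using CCF4 substrate and the 460nm/530nm emission ratio to derive AC50 values.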

[18] = target: Estrogen receptor (Homo sapiens) (UniProt P03372); experiment: qHTS assay for small molecule agonists of estrogen receptor alpha signaling (AID 588514; calls by dose curve; note: nearly all actives have a fitted effect of over 70% in size)
Chain of Estrogen receptor (Homo sapiens) (P03372 whole entry, looked up): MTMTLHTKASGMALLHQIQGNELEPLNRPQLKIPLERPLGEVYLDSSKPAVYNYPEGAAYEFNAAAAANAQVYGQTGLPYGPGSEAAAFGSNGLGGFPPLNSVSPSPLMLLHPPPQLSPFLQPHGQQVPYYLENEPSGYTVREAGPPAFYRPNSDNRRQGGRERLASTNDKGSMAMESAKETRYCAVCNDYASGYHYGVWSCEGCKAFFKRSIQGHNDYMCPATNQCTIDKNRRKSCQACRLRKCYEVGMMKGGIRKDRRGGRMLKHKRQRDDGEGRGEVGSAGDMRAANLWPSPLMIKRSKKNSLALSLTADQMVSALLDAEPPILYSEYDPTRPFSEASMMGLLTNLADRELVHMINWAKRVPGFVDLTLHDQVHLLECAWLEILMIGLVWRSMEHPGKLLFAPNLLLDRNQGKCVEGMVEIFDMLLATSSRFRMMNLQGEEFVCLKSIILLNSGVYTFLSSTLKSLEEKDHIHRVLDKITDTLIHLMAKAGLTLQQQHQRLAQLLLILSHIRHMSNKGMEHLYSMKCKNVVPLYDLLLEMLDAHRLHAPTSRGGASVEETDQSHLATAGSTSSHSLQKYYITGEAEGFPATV
Summary of the method: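 Reporter-gene assay. […] controls beta-lactamase in HEK 293 GripTite cells; after 18 hrs with compound, CCF4 substrate is added for 2 hrs and fluorescence is read.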

[19] = target: Estrogen receptor (Homo sapiens) (UniProt P03372); experiment: qHTS assay for small molecule antagonists of estrogen receptor alpha signaling (AID 588513; active = well fitted curve in the direction sought with a large enough effect in the signal ratio, with a control signal flat, not every such curve was filed as active; the % refers to the signal ratio)
Summary of the method: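 Antagonist mode: inhibition of 0.5 nM 17-beta-estradiol-driven beta-lactamase reporter in HEK 293 ER-alpha-UAS-bla cells, 18 h at 37C, CCF4 readout after 2 h at RT. Normalised to estradiol and DMSO; titration fitted to Hill.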

[20] = target: Androgen receptor (Homo sapiens) (UniProt P10275); experiment: qHTS assay for small molecule agonists of androgen receptor signaling (AID 588515; active = well fitted curve in the direction sought with a large enough effect in the signal ratio, with a control signal flat; the % refers to the signal ratio); conditions: AR-UAS-bla HEK293, beta-lactamase ratio, agonist 16 h; stronger effect = higher value
Chain of Androgen receptor (Homo sapiens) (P10275 whole entry, looked up): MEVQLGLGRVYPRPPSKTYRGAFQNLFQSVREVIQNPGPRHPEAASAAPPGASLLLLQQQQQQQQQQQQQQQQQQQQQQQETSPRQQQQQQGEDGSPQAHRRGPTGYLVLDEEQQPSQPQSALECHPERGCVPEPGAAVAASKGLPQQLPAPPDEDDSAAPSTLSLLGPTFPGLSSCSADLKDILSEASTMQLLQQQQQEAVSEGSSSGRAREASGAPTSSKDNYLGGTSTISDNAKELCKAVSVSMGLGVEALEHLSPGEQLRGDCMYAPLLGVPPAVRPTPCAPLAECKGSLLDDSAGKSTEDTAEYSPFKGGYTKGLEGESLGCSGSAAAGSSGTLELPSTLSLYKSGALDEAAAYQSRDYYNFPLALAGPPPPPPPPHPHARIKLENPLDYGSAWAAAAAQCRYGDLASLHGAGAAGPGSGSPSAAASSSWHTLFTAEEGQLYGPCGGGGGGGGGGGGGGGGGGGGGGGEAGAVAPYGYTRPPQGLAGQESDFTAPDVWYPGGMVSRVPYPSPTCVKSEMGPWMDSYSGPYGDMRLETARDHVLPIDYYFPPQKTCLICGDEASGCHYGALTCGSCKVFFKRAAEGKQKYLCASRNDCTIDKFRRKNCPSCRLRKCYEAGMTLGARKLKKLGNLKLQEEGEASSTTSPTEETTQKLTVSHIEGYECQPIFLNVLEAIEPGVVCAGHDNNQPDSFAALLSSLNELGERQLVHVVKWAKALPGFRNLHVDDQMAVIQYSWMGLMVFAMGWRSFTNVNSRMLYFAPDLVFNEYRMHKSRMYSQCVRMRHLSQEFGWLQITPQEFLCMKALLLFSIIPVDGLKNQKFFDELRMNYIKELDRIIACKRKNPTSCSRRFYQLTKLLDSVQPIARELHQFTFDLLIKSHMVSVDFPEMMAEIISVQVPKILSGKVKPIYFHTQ
Summary of the method: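 EC50 and efficacy came from Hill fits of titrations (up to 92 uM) normalized to 30 nM R1881 as 100% and DMSO as 0%. Compound exposure was 16 h at 37 C on AR-UAS-bla HEK293 cells, with a 405/460/530 nm CCF4 fluorescence read.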

| Structure (SMILES) | Potency [1] | Potency [2] | Potency [3] | Potency [4] | Potency [5] | Potency [6] | Potency [7] | Potency [8] | Potency [9] | Potency [10] | Potency [11] | Potency [12] | Potency [13] | outcome [14] | Potency [15] | Potency [16] | outcome [17] | Potency [18] | outcome [19] | activation [20] |
| --- | --- | --- | --- | --- | --- | --- | --- | --- | --- | --- | --- | --- | --- | --- | --- | --- | --- | --- | --- | --- |
| CC(=O)OCc1ccco1 | inactive | inactive | inactive | inactive | inactive | inactive | inactive | inactive | inactive | inactive | inactive | inactive | inactive | inactive | inactive | inactive | inactive | inactive | – | – |
| CN(C)CCCCl | inactive | inactive | inactive | inactive | inactive | inactive | inactive | inactive | inactive | inactive | inactive | inactive | inactive | inactive | inactive | inactive | inactive | inactive | – | – |
| COc1ccc(OC)cc1 | inactive | inactive | inactive | – | inactive | inactive | inactive | inactive | inactive | inactive | inactive | inactive | inactive | inactive | inactive | inactive | inactive | inactive | inactive | – |
| O=Cc1ccc(CO)o1 | inactive | inactive | inactive | inactive | inactive | inactive | inactive | inactive | inactive | inactive | inactive | inactive | inactive | – | inactive | inactive | inactive | – | inactive | – |
| O=[N+]([O-])c1cccc(C(F)(F)F)c1 | inactive | inactive | inactive | inactive | inactive | inactive | inactive | inactive | inactive | inactive | inactive | inactive | inactive | inactive | inactive | inactive | inactive | inactive | – | – |
| Cc1cc(C)cc([N+](=O)[O-])c1 | inactive | inactive | inactive | inactive | inactive | inactive | inactive | inactive | inactive | inactive | inactive | inactive | inactive | inactive | inactive | inactive | inactive | inactive | – | – |
| Cc1ccc(Br)cc1 | inactive | inactive | inactive | inactive | inactive | inactive | inactive | inactive | inactive | inactive | inactive | inactive | – | – | inactive | inactive | inactive | inactive | – | – |
| FC(F)(F)c1cccc(Cl)c1 | inactive | inactive | inactive | inactive | inactive | inactive | inactive | inactive | inactive | inactive | inactive | inactive | inactive | inactive | – | – | inactive | inactive | – | 4.73% |
| C/C(C=O)=C/c1ccccc1 | inactive | inactive | inactive | – | inactive | inactive | inactive | inactive | inactive | inactive | – | inactive | inactive | inactive | inactive | inactive | inactive | inactive | inactive | – |
| CCN(CC)c1cccc(O)c1 | inactive | inactive | inactive | inactive | inactive | inactive | inactive | inactive | inactive | inactive | inactive | inactive | inactive | inactive | inactive | inactive | inactive | – | inactive | – |
| Cc1ccc(S(=O)(=O)NC2CCCCC2)cc1 | inactive | inactive | inactive | inactive | inactive | inactive | inactive | inactive | inactive | inactive | inactive | inactive | inactive | inactive | inactive | inactive | inactive | inactive | – | – |
| O=Nc1ccc(NO)cc1 | inactive | inactive | inactive | – | inactive | 50.1 µM (active) | – | inactive | – | – | – | – | 39.8 µM (active) | inactive | inactive | – | inactive | – | inactive | – |
| FB(F)F | inactive | inactive | inactive | – | inactive | inactive | inactive | inactive | inactive | inactive | inactive | inactive | – | inactive | inactive | inactive | inactive | inactive | inactive | – |
| CCC(C)(C)C | inactive | inactive | inactive | inactive | inactive | inactive | inactive | inactive | inactive | inactive | inactive | inactive | inactive | inactive | inactive | inactive | inactive | inactive | – | – |
| C=C(C)C1CC=C(C)C(OC(C)=O)C1 (stereo not given) | inactive | inactive | inactive | inactive | inactive | inactive | inactive | inactive | inactive | inactive | inactive | inactive | inactive | inactive | inactive | inactive | inactive | inactive | – | – |
| Cc1cccc2sc(N)nc12 | inactive | inactive | inactive | inactive | inactive | inactive | – | inactive | inactive | inactive | inactive | inactive | inactive | inactive | inactive | inactive | inactive | – | inactive | – |
| C=C(C)C(N)=O | inactive | inactive | inactive | inactive | inactive | inactive | inactive | inactive | inactive | inactive | – | inactive | – | inactive | inactive | inactive | inactive | – | inactive | – |
